Laboratory results: the supplement of paper PMC3334620
In all, about 33,000 sequences were measured (“E-score (-0.5 to 0.5)”: median about -0.016, highest 2% from about 0.32 on). The entries come from a sample that favours the highest values as a whole.

The sequences below were run against T1, Stp1 (UniProt B3LFK1) (assay: PBM E-score (8-mer binding enrichment) (E-score (-0.5 to 0.5)); higher = stronger / more preferred TF binding). Conditions: protein concentration: 200 nM; construct: GST-full length.
T1 sequence: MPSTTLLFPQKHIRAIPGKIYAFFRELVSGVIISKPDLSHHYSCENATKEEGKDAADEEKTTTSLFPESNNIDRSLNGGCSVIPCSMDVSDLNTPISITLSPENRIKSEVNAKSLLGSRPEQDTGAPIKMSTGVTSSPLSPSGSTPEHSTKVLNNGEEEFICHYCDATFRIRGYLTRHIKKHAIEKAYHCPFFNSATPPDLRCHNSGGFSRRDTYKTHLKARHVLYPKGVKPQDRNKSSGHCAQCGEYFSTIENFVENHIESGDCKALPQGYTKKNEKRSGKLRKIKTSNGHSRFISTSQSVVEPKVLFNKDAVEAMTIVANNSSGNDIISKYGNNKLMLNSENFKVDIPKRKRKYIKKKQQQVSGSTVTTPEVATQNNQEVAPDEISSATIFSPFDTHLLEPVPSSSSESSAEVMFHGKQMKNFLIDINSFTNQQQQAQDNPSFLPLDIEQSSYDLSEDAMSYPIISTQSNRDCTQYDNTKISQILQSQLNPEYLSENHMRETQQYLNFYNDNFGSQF
Outline: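 Yeast transcription factors carrying a GST tag, as full-length proteins or DNA-binding domains, were produced by PURExpress in vitro transcription/translation. About 100-200 nM protein was applied to universal all-10-mer Agilent arrays, double-stranded by primer extension on fresh or once-stripped slides. Bound protein was detected with fluorescent anti-GST, and scans were normalised with masliner. The Universal PBM Analysis Suite gave each ungapped eight-base word, pooled with its reverse complement, an E-score, a modified Wilcoxon-Mann-Whitney statistic.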

| Sequence | PBM E-score |
| --- | --- |
| ACCGCCGG | -0.0408 |
| TGGCAAAA | 0.292 |
| AATGCGGT | -0.0107 |
| GCCTCTCC | 0.0401 |
| ACGCGCCA | 0.0175 |
| GCAGGCGC | 0.148 |
| GAAGGCGA | 0.129 |
| GAGTACGA | 0.0292 |
| AGCGGCTG | 0.0689 |
| GAGGCGCA | 0.338 |
| ACGCCGAA | 0.21 |
| AAGGAGAA | -0.131 |
| CACCATAC | -0.0768 |
| ATACGCCA | 0.0267 |
| AAGGCGCG | 0.4 |
| CCGCCGGC | 0.165 |
| CCTTTTGC | 0.214 |
| AAACGCTT | -0.0887 |
| GCGTGCCA | 0.206 |
| ACATGGCT | -0.137 |
| GGACGGCA | 0.441 |
| GATAAGGC | 0.216 |
| GCAGCATA | 0.0149 |
| GGGGCACC | 0.0924 |
| AGGGCCGC | 0.168 |

| Sequence | PBM E-score |
| --- | --- |
| GTGGCATA | 0.0347 |
| GGGCATTA | 0.139 |
| GAAGTGTC | -0.0596 |
| CGGCCCAC | -0.051 |
| CGGGCATA | -0.155 |
| AGGCTTCA | -0.0829 |
| GCCGCTTA | 0.39 |
| AACGCCGA | 0.292 |
| CGGCACCC | 0.338 |
| CTCGGCAA | 0.1 |
| GGCACGGA | 0.376 |
| ATTCGCCA | 0.0506 |
| AAGTTATC | -0.0807 |
| CGCGAGGA | -0.0281 |
| TGGCACCA | 0.176 |
| TAGCGGCA | 0.291 |
| CCGCCGCC | 0.194 |
| CAATACGA | 0.143 |
| AAATGCCG | 0.443 |
| ACGCGTCT | -0.112 |
| CGCGGGCA | 0.175 |
| GGCGCCCA | 0.311 |
| ACGGCTAC | 0.407 |
| ACAAGCGT | -0.135 |
| ATCGCCTC | 0.356 |

| Sequence | PBM E-score |
| --- | --- |
| ACTTTGTC | 0.0794 |
| CTCTACCA | -0.0433 |
| ATTTCCGG | -0.0307 |
| CCGCACAG | 0.201 |
| CTAAGTAG | 0.0172 |
| GCCGCCCA | 0.111 |
| CTGCGCTC | -0.214 |
| AGGCGGCA | 0.369 |
| ATTGCGCC | 0.308 |
| AAAAGCCT | -0.0406 |
| CAGCCGCC | 0.0812 |
| AGAGGCAA | 0.0357 |
| CAGGGGCA | -0.0911 |
| AGTTTGTC | -0.0407 |
| CTAAACTA | -0.0468 |
| ATTGTGCC | 0.322 |
| CAGCCAGC | -0.244 |
| TCATCCGA | 0.0548 |
| CTGGGTGA | -0.229 |
| GGCGCGCA | 0.318 |
| CCGCACGG | 0.448 |
| GCTCTCGA | -0.144 |
| GAGGCGAC | 0.155 |
| GCATTGGC | -0.0163 |
| AGGGTAAC | -0.165 |

| Sequence | PBM E-score |
| --- | --- |
| AAGACGAA | 0.0123 |
| GCCGCACC | 0.449 |
| CGACTAGC | -0.13 |
| AACTACGG | -0.0064 |
| GCTGCCAC | 0.0537 |
| GCGTGCCC | 0.0203 |
| GAGGCGGC | 0.374 |
| AAGCCGAG | -0.0198 |
| ACCGCGGC | 0.384 |
| ACTAACAT | 0.0936 |
| GGGCACCC | -0.0477 |
| CGCCATCA | -0.144 |
| CATAGGGC | 0.152 |
| CCGTGGCA | 0.357 |
| TACGGCTA | 0.349 |
| CCCGTTCC | -0.00751 |
| GGCTGAAA | 0.103 |
| GGAGCACC | -0.188 |
| ATGCGGCG | 0.485 |
| GGGCACAA | 0.202 |
| CATTGGAC | -0.155 |
| CCACACGG | 0.385 |
| ATATCGCC | 0.322 |
| TCCGCGGA | 0.0517 |
| AGTGCCGA | 0.322 |

| Sequence | PBM E-score |
| --- | --- |
| AGTCGATC | -0.128 |
| AAGGCGGG | -0.112 |
| AATCATTC | 0.146 |
| ACGCGCGA | 0.105 |
| AACGAGAA | 0.00842 |
| GAAGCGCA | -0.0259 |
| AGTAGACA | 0.0181 |
| AACAGTAC | 0.0276 |
| CACTGCCG | 0.336 |
| AGGCCGTA | 0.298 |
| CCGCCGAA | 0.216 |
| CGACAGCC | -0.0511 |
| CCCTGATC | -0.255 |
| AGGACTGC | -0.256 |
| CGTGCGGC | 0.476 |
| GTGGCACA | 0.125 |
| GCGTGGGA | -0.0429 |
| GACGGCAA | 0.325 |
| GCAACGGA | 0.228 |
| CGCAAGGC | 0.388 |
| CACTAAAA | 0.123 |
| GAAGGCAA | 0.218 |
| AGACAACG | 0.0214 |
| GAGGACAA | -0.101 |
| CTCACAAA | 0.109 |

| Sequence | PBM E-score |
| --- | --- |
| ATACAGAC | -0.0347 |
| CTTGTGGA | 0.016 |
| GACCGAGC | -0.228 |
| ACGTGCAG | 0.105 |
| CCGGCCGC | -0.018 |
| GCGCCTCC | 0.293 |
| TGCCTCAA | -0.019 |
| GAAGTATA | 0.169 |
| ATCCGTAC | 0.28 |
| GTACGGCA | 0.48 |
| ACATGCCC | -0.168 |
| ATGCCTTA | 0.236 |
| CGCCTTTC | 0.354 |
| ACCTGGAT | -0.266 |
| CTTGGTTC | 0.197 |
| AGGGCGAA | -0.0283 |
| ACAGGGCA | 0.244 |
| ACACACGA | 0.135 |
| ATGGCAGC | 0.00395 |
| CAAGGTTC | -0.124 |
| CGGCAATC | 0.332 |
| CATCTCAG | -0.0765 |
| CTGCACCA | -0.199 |
| GGCGCCAA | 0.379 |
| CGAGGCTC | 0.131 |

| Sequence | PBM E-score |
| --- | --- |
| ATCAACCG | -0.0921 |
| CACGCCGC | 0.417 |
| ACTGGCAT | -0.0932 |
| ACCCAACT | -0.178 |
| ATAGAAAT | 0.197 |
| CCAGTGCC | 0.179 |
| AGCCGTAG | 0.392 |
| ACGCCACA | 0.295 |
| CGCGGCCC | 0.349 |
| CTCTTACC | 0.201 |
| ATCGCTGA | -0.0887 |
| ACGGGTGC | 0.105 |
| ACGCGGCG | 0.488 |
| TGCCGTAA | 0.34 |
| CAGCATCA | 0.0143 |
| ATGTGCCC | 0.0678 |
| CACTCTGC | -0.129 |
| AAAAGAAG | 0.19 |
| TATAAATA | 0.198 |
| ACCGCTCA | 0.0634 |
| CACGGCAG | 0.428 |
| AAACGGCT | 0.376 |
| ACATAAGC | 0.00404 |
